Results: PubChem BioAssay AID2702 (National Center for Advancing Translational Sciences (NCATS), 2010)
Activity calls are given as the source filed them.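 The calls were made as follows: active = compounds blocking 15-hLO-2 with IC50 at or below the top tested dose, none here; inactive = the rest.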

Target: Polyunsaturated fatty acid lipoxygenase ALOX15B (Homo sapiens) (UniProt O15296)
Assay: Cuvette-Based Assay fo Inhibitors of 15-hLO-2 (15-human lipoxygenase 2)
Conditions: purified 15hLO-2, arachidonic acid, UV 234 nm cuvette
Experimental: Human lipoxygenase 15hLO-2 is a member of the closely related lipoxygenase family of enzymes which catalyze the site-specific oxidation of arachidonic acid to various hormone precursor molecules and as such is a candidate for drug development in a variety of disease areas, such as cancer and inflammation. Inhibition of 15hLO-2 activity was screened by utilizing arachidonic acid as a substrate. The extent of hydroperoxide product formation was measured by a secondary chromogenic reaction in which xylenol orange (XO, Sigma-Aldrich, cat. number 39,818-7) reacts with the ferric ions produced from the reaction between the hydroperoxide and ferrous ions. The Fe(III)-XO complex is characterized with red-shifted absorbance at 560 nm. A purified preparation of human 15hLO-2 was supplied by Professor Ted Holman, University of California, Santa Cruz. This assay is includes some confirmation and follow-up compounds for related primary screening assay AID 881. Assay Provider: Holman, T.R., University of California, Santa Cruz Screening Center PI: Austin, Christopher P. Screening Center: NIH Chemical Genomics Center
For control experiments, 2 mL of substrate buffer (7 uM arachidonic acid / 25 mM HEPES / 0.01% (v/v) Triton X-100, pH 7.5) was aliquoted in a cuvette with a magnetic stir bar. After equilibrium was ensured, an aliquot of inhibitor solvent was added (DMSO or MeOH), and equilibrium was once again assured. The reaction was started by adding enzyme to the cuvette and the reaction was followed until completed. The inhibition experiments were performed as above, except the actual inhibitory compound was added instead of vehicle. To achieve an IC50, typically 5 concentrations of the inhibitor were studied. If the inhibitor concentration was constant, then five different reaction volumes were used. Step \ Parameter \ Value \ Description 1; UV-Vis; 234 nm; Equilibration 2; Reagent; 2 mL; Substrate buffer 3; UV-Vis; 234 nm; Equilibration 4; Reagent; varies; Compound 5; UV-Vis; 234 nm; Equilibration 6; Reagent; 50-200 nM; Enzyme 15hLO-2 7; UV-Vis; 234 nm; Enzymatic reaction Step \ Notes 1. Blank cuvette to air. 2. 7 uM AA, 25 mM HEPES, 0.01% Triton X-100, pH 7.5. 3. No change in absorbance ensured. 4. Compound vehicle or compound in various concentrations depending on potency. 5. No change in absorbance ensured. 6. Enzyme concentration to achieve reaction rate between 0.02 and 0.04 AU/s. 7. Enzymatic reaction visualized until completion.

Chain of Polyunsaturated fatty acid lipoxygenase ALOX15B (Homo sapiens) (O15296 whole entry, looked up): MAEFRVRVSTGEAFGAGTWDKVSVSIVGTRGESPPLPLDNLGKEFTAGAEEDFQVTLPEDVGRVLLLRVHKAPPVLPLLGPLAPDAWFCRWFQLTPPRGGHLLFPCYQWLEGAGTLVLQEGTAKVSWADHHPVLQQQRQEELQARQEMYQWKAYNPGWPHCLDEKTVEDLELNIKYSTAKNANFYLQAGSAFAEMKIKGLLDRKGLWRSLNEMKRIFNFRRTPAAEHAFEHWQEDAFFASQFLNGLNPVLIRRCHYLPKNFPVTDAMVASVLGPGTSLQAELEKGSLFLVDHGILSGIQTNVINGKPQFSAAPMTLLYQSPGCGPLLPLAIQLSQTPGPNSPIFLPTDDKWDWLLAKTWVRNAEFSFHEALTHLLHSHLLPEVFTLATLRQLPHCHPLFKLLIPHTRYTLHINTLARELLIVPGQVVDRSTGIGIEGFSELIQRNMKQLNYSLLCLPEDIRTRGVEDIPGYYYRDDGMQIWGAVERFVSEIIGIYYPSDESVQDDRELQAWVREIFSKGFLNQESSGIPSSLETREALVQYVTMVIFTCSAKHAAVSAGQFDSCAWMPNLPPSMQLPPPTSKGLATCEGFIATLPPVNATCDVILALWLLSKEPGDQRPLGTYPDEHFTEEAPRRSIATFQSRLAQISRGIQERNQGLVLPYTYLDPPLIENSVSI

outcome, inactive:
O=C(OCC#CCSc1nnc(-c2cccc3ccccc23)o1)c1cc2ccccc2o1, O=C(OCC#CCSc1nnc(-c2cccc3ccccc23)o1)c1cccs1, O=C1c2ccccc2NC(c2ccc(-c3cccc(Cl)c3)o2)N1O (configuration not stated), CC(=O)N1CCN(c2ccc(NCc3ccc4c(c3)OCO4)cc2)CC1, COc1cccc(CNc2ccc(N3CCCCC3)cc2)c1OC, O=C(OCC#CCSc1nnc(-c2cccc3ccccc23)o1)c1ccc(F)cc1, CC(C)Nc1oc(-c2cccc3ccccc23)nc1C#N
